# Measured values reported in PubChem BioAssay (Tox21).
# Unmarked numbers belong to inactive results. Inconclusive results are not listed. Entries that show only a call come without a potency. The source made the active and inactive calls. Unless noted, calls follow the shape of the dose curve; as a rule, active = well fitted curve in the direction sought with a large enough effect in the repeat runs; inconclusive = weak or mixed curves; inactive = no such curve, though single readings can be large; an effect the other way counts as inactive or inconclusive.
# What was measured:
# [1] = molecular target: Estrogen receptor beta (Homo sapiens) (UniProt Q92731); assay: qHTS assay to identify small molecule agonists of the estrogen receptor beta (ER-beta) signaling pathway (AID 1259377; active = well fitted activation curve with a large enough effect in the signal ratio in the repeat runs, not every such curve was filed as active; the % refers to the signal ratio)
# Estrogen receptor beta (Homo sapiens), sequence (Q92731 whole entry, looked up): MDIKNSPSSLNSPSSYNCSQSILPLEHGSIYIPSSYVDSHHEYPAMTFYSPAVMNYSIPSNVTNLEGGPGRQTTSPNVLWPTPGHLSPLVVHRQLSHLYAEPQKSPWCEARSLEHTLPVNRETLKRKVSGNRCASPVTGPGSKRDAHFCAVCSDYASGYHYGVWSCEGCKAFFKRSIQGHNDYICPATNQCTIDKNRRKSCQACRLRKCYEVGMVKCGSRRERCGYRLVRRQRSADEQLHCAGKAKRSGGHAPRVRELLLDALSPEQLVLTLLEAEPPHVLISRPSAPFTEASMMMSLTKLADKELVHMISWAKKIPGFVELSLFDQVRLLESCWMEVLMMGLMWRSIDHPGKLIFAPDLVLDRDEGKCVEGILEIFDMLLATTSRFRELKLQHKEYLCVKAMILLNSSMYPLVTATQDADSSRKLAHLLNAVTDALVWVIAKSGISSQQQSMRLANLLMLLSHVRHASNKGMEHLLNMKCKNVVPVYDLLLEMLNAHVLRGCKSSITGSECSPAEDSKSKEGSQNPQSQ
# Procedure, shortened: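 HEK293T ER-beta-UAS-bla; 2% charcoal-stripped FBS; cells pre-incubated 6 hr, compound 16 hr, 37C/5% CO2; LiveBLAzer B/G FRET substrate 2 h RT; fluorescence intensity read.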
# [2] = molecular target: Estrogen receptor beta (Homo sapiens) (UniProt Q92731); assay: qHTS assay to identify small molecule antagonists of the estrogen receptor beta (ER-beta) signaling pathway (AID 1259378; active = well fitted inhibition curve with a large enough effect in the signal ratio in the repeat runs, not every such curve was filed as active; the % refers to the signal ratio; also: potency is read from the fitted curve at half-maximal effect)
# Procedure, shortened: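 Antagonist mode: compounds added to beta-lactamase reporter HEK293T ER-beta-UAS cells stimulated with E2 (1nM final), 16 hr at 37C. LiveBLAzer B/G FRET substrate, 2 hours room temperature, fluorescence read-out.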
# [3] = qHTS assay to identify small molecule agonists of the androgen receptor (AR) signaling pathway in the presence of an antagonist - cell viability counter screen (AID 1259379); also: nearly all actives have a fitted effect of over 25% in size; also: potency is read from the fitted curve at half-maximal effect
# Procedure, shortened: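 Cells: MDA-kb2 (MMTV-luc, AR and GR elements), 3,000/well, 5 hr settle. Added: nilutamide 3.0uM final, then compounds (15 conc.). Incubation: 16 hr, 37C, no CO2. Read-out: CellTiter-Fluor, 1 hr, fluorescence.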
# [4] = qHTS assay to identify small molecule antagonists of the estrogen receptor beta (ER-beta) signaling pathway - cell viability counter screen (AID 1259382); also: nearly all actives have a fitted effect of over 55% in size; also: potency is read from the fitted curve at half-maximal effect
# Procedure, shortened: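 Cells: ER-beta-UAS-bla HEK293T, 2,000/well, 2% CS-FBS, 6 hr settle. Cpd + E2 (1nM final), 16 hr, 37C/5% CO2. Bla FRET substrate 2 hr RT, then CellTiter-Glo 30 min RT, luminescence.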
# [5] = molecular target: Estrogen receptor (Homo sapiens) (UniProt P03372); assay: qHTS assay to identify small molecule agonists of the estrogen receptor alpha (ER-alpha) signaling pathway in the presence of an antagonist (AID 1259383; calls by dose curve; also: top concentration of the series differs between compounds; nearly all actives have a fitted effect of over 15% in size)
# Estrogen receptor (Homo sapiens), sequence (P03372 whole entry, looked up): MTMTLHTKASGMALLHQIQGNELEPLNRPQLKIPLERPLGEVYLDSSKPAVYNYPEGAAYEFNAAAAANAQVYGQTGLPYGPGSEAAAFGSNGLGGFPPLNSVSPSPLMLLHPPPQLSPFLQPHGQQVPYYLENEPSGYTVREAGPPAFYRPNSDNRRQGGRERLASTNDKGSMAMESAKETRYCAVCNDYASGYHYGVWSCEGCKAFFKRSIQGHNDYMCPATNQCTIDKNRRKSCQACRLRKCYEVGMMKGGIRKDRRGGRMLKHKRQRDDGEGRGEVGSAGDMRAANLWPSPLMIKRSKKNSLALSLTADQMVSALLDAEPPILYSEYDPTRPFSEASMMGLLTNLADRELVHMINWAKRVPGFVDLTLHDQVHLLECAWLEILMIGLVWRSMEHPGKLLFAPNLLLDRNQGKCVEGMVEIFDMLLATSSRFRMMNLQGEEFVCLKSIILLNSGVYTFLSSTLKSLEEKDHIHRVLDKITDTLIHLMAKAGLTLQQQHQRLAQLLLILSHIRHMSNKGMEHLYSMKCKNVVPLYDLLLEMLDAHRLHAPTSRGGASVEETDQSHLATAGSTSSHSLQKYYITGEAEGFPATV
# Procedure, shortened: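 VM7Luc4E2, endog. ER-alpha + 4×ERE-luc; charcoal-stripped FBS, phenol red-free, 5 d; 24hr plating; +10.0nM ICI-182,780 (final); cpds 15 conc, 22hr, 37C/5% CO2; ONE-Glo luminescence.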
# [6] = qHTS assay to identify small molecule agonists or antagonists of the thyroid stimulating hormone receptor (TSHR) signaling pathway - wild type cell line counter screen (AID 1259384; calls by dose curve)
# Procedure, shortened: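 Counter screen in untransfected Hek293: compounds (15-point titration, triplicate) plus phosphodiesterase inhibitor Ro20-1724 added after 18 h plating; 30 min RT. Intracellular cAMP via competitive d2/cryptate immunoassay, 1 h incubation.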
# [7] = qHTS assay to identify small molecule agonists of the estrogen receptor alpha (ER-alpha) signaling pathway in the presence of an antagonist - cell viability counter screen (AID 1259386);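 also: series mostly up to about 92 µM; cells exposed to compounds for 22 h at 37 °C before the viability read; nearly all actives have a fitted effect of over 30% in size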
# Procedure, shortened: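 VM7Luc4E2, stripped-serum pre-culture 5 d; 24hr plating; +ICI-182,780 10.0nM final; cpds 15 conc, 22hr, 37C/5% CO2; CellTiter-Fluor added at 21hr, fluorescence 1hr later.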
# [8] = molecular target: Progesterone receptor (Homo sapiens) (UniProt P06401); assay: qHTS assay to identify small molecule antagonists of the progesterone receptor (PR) signaling pathway (AID 1346795; active = well fitted inhibition curve with a large enough effect in the signal ratio in the repeat runs, not every such curve was filed as active; the % refers to the signal ratio; also: potency is read from the fitted curve at half-maximal effect)
# Progesterone receptor (Homo sapiens), sequence (P06401 whole entry, looked up): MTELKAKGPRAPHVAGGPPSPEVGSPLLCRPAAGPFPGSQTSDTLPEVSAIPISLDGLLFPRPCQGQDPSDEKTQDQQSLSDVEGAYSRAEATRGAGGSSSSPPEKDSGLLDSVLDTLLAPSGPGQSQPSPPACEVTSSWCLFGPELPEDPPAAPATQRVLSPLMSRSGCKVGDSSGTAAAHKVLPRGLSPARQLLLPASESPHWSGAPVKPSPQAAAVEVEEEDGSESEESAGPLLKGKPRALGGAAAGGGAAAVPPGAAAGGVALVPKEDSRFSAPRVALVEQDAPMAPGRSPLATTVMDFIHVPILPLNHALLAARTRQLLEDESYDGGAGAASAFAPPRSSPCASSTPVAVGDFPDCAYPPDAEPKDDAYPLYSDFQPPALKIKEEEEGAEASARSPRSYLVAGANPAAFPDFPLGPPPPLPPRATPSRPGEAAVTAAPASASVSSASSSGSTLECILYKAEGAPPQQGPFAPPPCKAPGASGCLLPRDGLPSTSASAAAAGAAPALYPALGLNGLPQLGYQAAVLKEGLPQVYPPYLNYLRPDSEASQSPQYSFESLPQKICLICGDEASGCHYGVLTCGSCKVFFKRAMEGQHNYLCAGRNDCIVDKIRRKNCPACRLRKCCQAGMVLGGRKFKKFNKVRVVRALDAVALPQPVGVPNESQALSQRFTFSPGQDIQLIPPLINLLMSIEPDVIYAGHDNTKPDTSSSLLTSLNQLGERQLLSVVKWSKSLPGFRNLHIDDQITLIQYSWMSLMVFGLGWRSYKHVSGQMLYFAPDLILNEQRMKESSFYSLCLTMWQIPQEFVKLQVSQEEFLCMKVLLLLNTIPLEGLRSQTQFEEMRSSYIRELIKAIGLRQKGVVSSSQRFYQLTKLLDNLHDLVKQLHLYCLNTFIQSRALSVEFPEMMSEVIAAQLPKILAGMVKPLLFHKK
# Procedure, shortened: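 Read-out is fluorescence from the LiveBLAzer B/G FRET substrate, cleaved by a UAS-controlled beta-lactamase in PR-UAS-bla HEK293T cells after 16 hr exposure to compound plus 1 nM promegestone (final), followed by 2 hr at room temperature.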
# [9] = qHTS assay to identify small molecule antagonists of the TGF-beta/Smad signaling pathway - cell viability counter screen (AID 1346824); also: nearly all actives have a fitted effect of over 50% in size
# Procedure, shortened: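 Cytotoxicity counter-screen run in the same wells as the beta-lactamase Smad reporter read: CellTiter-Glo luminescence after 30 min at room temperature. HEK 293T SBE-bla cells had 5 hr compound exposure at 37 C with TGF-beta1 (0.25 ng/mL stock).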
# [10] = qHTS assay to identify small molecule agonists of the TGF-beta/Smad signaling pathway - cell viability counter screen (AID 1346829); also: top concentration of the series differs between compounds; nearly all actives have a fitted effect of over 45% in size
# Procedure, shortened: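 In parallel with the Smad reporter read, viability of HEK 293T cells stably carrying SBE-bla is quantified by ATP luminescence following 5 hr compound treatment.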
# [11] = qHTS assay to identify small molecule agonists of the TGF-beta/Smad signaling pathway (AID 1346859; active = well fitted activation curve with a large enough effect in the signal ratio in the repeat runs, not every such curve was filed as active; the % refers to the signal ratio; also: series mostly up to about 77 µM)
# Procedure, shortened: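 SBE-bla HEK 293T, 4,000 cells/well, plated o/n; cpd in DMSO, 5 hr, 37 C/5% CO2; B/G FRET substrate 2 hr RT; ex 405, em 460/530 nm.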
# [12] = molecular target: Thyrotropin-releasing hormone receptor (Homo sapiens) (UniProt P34981); assay: qHTS assay to identify small molecule antagonists of the thyrotropin-releasing hormone receptor (TRHR) signaling pathway (AID 1346877; active = well fitted inhibition curve with a large enough effect in the repeat runs, not every such curve was filed as active; also: series mostly up to about 51 µM)
# Thyrotropin-releasing hormone receptor (Homo sapiens), sequence (P34981 whole entry, looked up): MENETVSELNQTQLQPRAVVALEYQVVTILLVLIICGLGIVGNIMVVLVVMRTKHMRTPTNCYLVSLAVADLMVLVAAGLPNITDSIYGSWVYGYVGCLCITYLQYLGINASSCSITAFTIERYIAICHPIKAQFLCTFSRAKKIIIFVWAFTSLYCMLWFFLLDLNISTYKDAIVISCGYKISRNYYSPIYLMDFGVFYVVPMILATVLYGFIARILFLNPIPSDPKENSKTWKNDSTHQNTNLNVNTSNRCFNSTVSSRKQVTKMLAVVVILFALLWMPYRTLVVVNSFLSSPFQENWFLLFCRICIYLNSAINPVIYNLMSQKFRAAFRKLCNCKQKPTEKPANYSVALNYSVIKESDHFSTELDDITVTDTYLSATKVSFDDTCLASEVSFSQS
# Procedure, shortened: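 Intracellular calcium fluorescence, read kinetically every second over 3 min, reports TRH-evoked signalling in HEK293 cells carrying TRHR. Test compounds were added 5 min ahead of a 1 nM TRH challenge.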
# [13] = molecular target: Thyrotropin-releasing hormone receptor (Homo sapiens) (UniProt P34981); assay: qHTS assay to identify small molecule agonists of the thyrotropin-releasing hormone receptor (TRHR) signaling pathway (AID 1346891; calls by dose curve; also: series mostly up to about 58 µM)
# Procedure, shortened: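 Intracellular calcium rise, read as fluorescence every second for 3 min, served as the agonist signal in dye-loaded HEK293 cells expressing TRHR; each compound ran at 15 concentrations in triplicate.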
# [14] = Human pregnane X receptor (PXR) small molecule agonists, qHTS cell viability counter screen (AID 1346977); also: nearly all actives have a fitted effect of over 50% in size; also: potency is read from the fitted curve at half-maximal effect
# Procedure, shortened: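 PXR-Luc HepG2, 2,000 cells/well, 5% charcoal-stripped FBS; 5hr settle; cpd 24hr, 37C/5% CO2; CellTiter-Fluor at 23hr, read 1hr later (fluorescence).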
# [15] = qHTS assay to identify small molecule agonists of the estrogen receptor beta (ER-beta) signaling pathway - cell viability counter screen (AID 1259380); also: nearly all actives have a fitted effect of over 30% in size; also: potency is read from the fitted curve at half-maximal effect
# Procedure, shortened: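 HEK293T ER-beta-UAS-bla; 2% CS-FBS; 6 hr pre-plate, 16 hr cpd at 37C/5% CO2; LiveBLAzer read first, then CellTiter-Glo 30 min RT, luminescence.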
# [16] = molecular target: Thyrotropin receptor (Homo sapiens) (UniProt P16473); assay: qHTS assay to identify small molecule antagonists of the thyroid stimulating hormone receptor (TSHR) signaling pathway (AID 1259385; calls by dose curve; also: nearly all actives have a fitted effect of over 20% in size; also: potency is read from the fitted curve at half-maximal effect)
# Thyrotropin receptor (Homo sapiens), sequence (P16473 whole entry, looked up): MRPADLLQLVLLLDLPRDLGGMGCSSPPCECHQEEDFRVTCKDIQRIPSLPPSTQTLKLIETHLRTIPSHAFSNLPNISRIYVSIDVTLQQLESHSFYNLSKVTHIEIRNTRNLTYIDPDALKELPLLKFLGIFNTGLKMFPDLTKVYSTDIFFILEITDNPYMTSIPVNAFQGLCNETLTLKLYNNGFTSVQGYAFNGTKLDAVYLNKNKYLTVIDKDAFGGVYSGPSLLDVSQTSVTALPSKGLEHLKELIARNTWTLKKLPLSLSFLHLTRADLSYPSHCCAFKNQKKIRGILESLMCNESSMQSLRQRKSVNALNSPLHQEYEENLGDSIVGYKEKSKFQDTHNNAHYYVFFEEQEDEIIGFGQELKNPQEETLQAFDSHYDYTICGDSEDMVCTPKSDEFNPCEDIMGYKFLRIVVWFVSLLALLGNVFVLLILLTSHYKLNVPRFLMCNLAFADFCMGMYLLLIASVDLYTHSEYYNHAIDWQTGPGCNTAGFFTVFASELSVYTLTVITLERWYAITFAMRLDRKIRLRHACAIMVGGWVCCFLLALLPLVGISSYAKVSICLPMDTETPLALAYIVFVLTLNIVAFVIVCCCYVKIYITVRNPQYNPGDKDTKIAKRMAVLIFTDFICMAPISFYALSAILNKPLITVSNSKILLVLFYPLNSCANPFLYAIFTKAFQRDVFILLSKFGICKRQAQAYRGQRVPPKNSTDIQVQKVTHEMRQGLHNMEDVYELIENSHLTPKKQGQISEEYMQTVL
# Procedure, shortened: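 Antagonist mode: compound-treated TSHR-expressing HEK293 cells were stimulated with 1.5 ng/mL TSH (final) in presence of Ro20-1724 for 30 min at RT. HTRF cAMP detection after 1 h; each compound tested at 15 concentrations, triplicate.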
# [17] = molecular target: Progesterone receptor (Homo sapiens) (UniProt P06401); assay: qHTS assay to identify small molecule agonists of the progesterone receptor (PR) signaling pathway (AID 1346784; calls by dose curve; also: nearly all actives have a fitted effect of over 30% in size)
# Procedure, shortened: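 Beta-lactamase reporter read-out: after 16 hr compound treatment at 37C and a further 2 hr at room temperature with LiveBLAzer B/G FRET substrate, fluorescence was measured in PR-UAS-bla HEK 293T cells grown in 2% charcoal-stripped serum.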
# [18] = qHTS assay to identify small molecule agonists of the progesterone receptor (PR) signaling pathway - cell viability counter screen (AID 1346799; calls by dose curve; also: nearly all actives have a fitted effect of over 45% in size)
# Procedure, shortened: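 Luminescence from CellTiter-Glo, added after the beta-lactamase FRET read in the same wells, gave cytotoxicity in PR-UAS-bla HEK293T cells treated with compounds for 16 hr at 37C.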
# [19] = qHTS assay to identify small molecule antagonists of the progesterone receptor (PR) signaling pathway - cell viability counter screen (AID 1346798); also: nearly all actives have a fitted effect of over 50% in size; also: potency is read from the fitted curve at half-maximal effect
# Procedure, shortened: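 HEK293T PR-UAS-bla, 2% charcoal-stripped FBS; 4 hr pre-plate; cpd + R5020, 16 h 37C; LiveBLAzer read first; then CellTiter-Glo 30 min RT, luminescence.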
# [20] = molecular target: Androgen receptor (Homo sapiens) (UniProt P10275); assay: qHTS assay to identify small molecule agonists of the androgen receptor (AR) signaling pathway in the presence of an antagonist (AID 1259381; calls by dose curve; also: nearly all actives have a fitted effect of over 15% in size)
# Androgen receptor (Homo sapiens), sequence (P10275 whole entry, looked up): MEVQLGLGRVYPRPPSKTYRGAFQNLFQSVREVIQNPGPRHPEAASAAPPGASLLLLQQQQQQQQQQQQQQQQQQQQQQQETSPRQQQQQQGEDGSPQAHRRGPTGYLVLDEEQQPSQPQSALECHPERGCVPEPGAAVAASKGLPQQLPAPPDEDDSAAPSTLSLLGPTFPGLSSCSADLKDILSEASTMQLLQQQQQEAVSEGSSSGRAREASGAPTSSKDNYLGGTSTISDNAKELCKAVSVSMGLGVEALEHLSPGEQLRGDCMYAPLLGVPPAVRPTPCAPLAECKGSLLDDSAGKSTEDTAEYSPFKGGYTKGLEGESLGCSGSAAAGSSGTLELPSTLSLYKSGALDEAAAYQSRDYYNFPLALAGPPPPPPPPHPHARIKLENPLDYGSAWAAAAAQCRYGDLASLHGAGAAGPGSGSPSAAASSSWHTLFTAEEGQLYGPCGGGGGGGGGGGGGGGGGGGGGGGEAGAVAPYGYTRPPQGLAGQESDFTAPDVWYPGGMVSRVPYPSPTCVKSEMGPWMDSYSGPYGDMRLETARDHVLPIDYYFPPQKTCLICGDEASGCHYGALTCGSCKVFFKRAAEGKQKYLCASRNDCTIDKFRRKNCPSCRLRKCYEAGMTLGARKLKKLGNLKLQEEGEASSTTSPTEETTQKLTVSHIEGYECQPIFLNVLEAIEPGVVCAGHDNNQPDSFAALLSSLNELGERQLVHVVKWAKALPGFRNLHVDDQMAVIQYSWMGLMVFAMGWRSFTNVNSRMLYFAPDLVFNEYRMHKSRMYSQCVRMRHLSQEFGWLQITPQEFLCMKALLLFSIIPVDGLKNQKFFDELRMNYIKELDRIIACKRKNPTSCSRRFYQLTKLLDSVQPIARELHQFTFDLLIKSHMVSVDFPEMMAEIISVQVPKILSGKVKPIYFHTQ
# Procedure, shortened: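 MDA-kb2 cells, 3,000/well, rested 5hr at 37C/0% CO2 → nilutamide 3.0uM final or buffer → compounds, 15 conc. → 16hr at 37C → ONE-Glo, 30min RT → luminescence.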
Compound,Potency [1],Potency [2],Potency [3],Potency [4],Potency [5],outcome [6],Potency [7],Potency [8],Potency [9],Potency [10],Potency [11],Potency [12],Potency [13],Potency [14],Potency [15],Potency [16],outcome [17],Potency [18],Potency [19],Potency [20]
CC(=O)Oc1ccc(C2(c3ccc(OC(C)=O)cc3)Oc3ccccc3NC2=O)cc1,inactive,1.88 µM (active),inactive,inactive,inactive,inactive,inactive,21.1 µM (active),inactive,inactive,inactive,inactive,inactive,inactive,,,,,,
CCCCCCCCCC(=O)N(C)C,inactive,inactive,,inactive,,inactive,inactive,inactive,inactive,inactive,inactive,inactive,inactive,inactive,inactive,inactive,inactive,inactive,,
Cc1cc(Nc2ccc(O)cc2)ccc1N,inactive,inactive,,inactive,,,,,inactive,inactive,inactive,,,30.5 µM (active),27.2 µM (active),,,,inactive,
C/C=C/C(=O)C1=C(C)CCCC1(C)C,inactive,inactive,,inactive,inactive,inactive,inactive,inactive,,,inactive,inactive,inactive,inactive,inactive,inactive,inactive,,,inactive
CC(C)c1ccc(O)c(C(C)C)c1,inactive,inactive,inactive,inactive,inactive,inactive,inactive,inactive,inactive,inactive,inactive,inactive,inactive,inactive,,inactive,,,inactive,
CCN(CC)CCOc1ccc(C(O)(Cc2ccc(Cl)cc2)c2ccc(C)cc2)cc1 (stereo not given),inactive,10.6 µM (active),,29.8 µM (active),,inactive,,,,,inactive,inactive,inactive,26.6 µM (active),26.6 µM (active),29.8 µM (active),inactive,,26.6 µM (active),
CO[C@H]1C=CO[C@@]2(C)Oc3c(C)c(O)c4c(O)c(cc(O)c4c3C2=O)NC(=O)/C(C)=C\C=C/[C@H](C)[C@H](O)[C@@H](C)[C@@H](O)[C@@H](C)[C@H](OC(C)=O)[C@@H]1C,inactive,43.6 µM (active),48.9 µM (active),69.1 µM (active),,inactive,,inactive,inactive,inactive,inactive,inactive,inactive,48.9 µM (active),,inactive,inactive,inactive,inactive,
CC1=C(/C=C/C(C)=C/C=C/C(C)=C\C=O)C(C)(C)CCC1,inactive,32.5 µM (active),,,,inactive,,inactive,inactive,inactive,,inactive,inactive,inactive,41 µM (active),inactive,,inactive,,
C[C@@H]1CC[C@H]2C(C)(C)[C@H]3C[C@@]12CC[C@@]3(C)O,inactive,inactive,,inactive,inactive,inactive,inactive,,,inactive,inactive,,,inactive,inactive,inactive,inactive,inactive,inactive,inactive
